Measured values reported in paper PMC4552634, “A New Set of Chemical Starting Points with Plasmodium falciparum Transmission-Blocking Potential for Antimalarial Drug Discovery” (PLoS ONE, 2015).
Out of some 13,000 compounds screened, about 3,200 (25%) showed an effect of 50% or more. The list shows a part of the results.

Test system: P. falciparum stage V gametocytes
Set-up: BacTiter-Glo ATP luminescence viability of purified stage V gametocytes in 384-well plates, per cent inhibition versus DMSO
Details: 48 h, 5 µM; inhibitor

| Compound | % Inhibition [%] |
| --- | --- |
| O=C(Nc1cccc(C(F)(F)F)c1)NC1CCN(c2ccnc3ccccc23)C1 (stereo not drawn) [TCMDC-133579] | -23.57 |
| CN(C)c1ccc(-c2csc(C(=O)NC3CCN(Cc4ccc(C(C)(C)C)cc4)C3)c2)cc1 (stereo not drawn) [TCMDC-134476] | 63.77 |
| COc1cc(Cc2cnc(N)nc2N)cc(OCCCCNS(=O)(=O)C(F)(F)F)c1OC [TCMDC-137348] | 8.081 |
| CCN(CC)S(=O)(=O)c1ccc(CCOCCCCCNCC(O)c2cc(Cl)c(N)c(Cl)c2)s1 (stereo not drawn) [TCMDC-132091] | 31.84 |
| COc1ccccc1N1CCN(CCCCNC(=O)c2ccc(NC(=O)c3ccc(C(F)(F)F)cc3)cc2)CC1 [TCMDC-138110] | -20.18 |
| CNc1cc(-c2ccc3ccnc(N)c3c2)nc(N)n1.O=CO [TCMDC-136539] | 29.83 |
| O=C(NCC1CCC(C(=O)O)CC1)c1ccc(/C=C/C(=O)N2CCc3ccccc3C2c2ccc3c(c2)OCO3)cc1 (stereo not drawn) [TCMDC-138267] | -9.047 |
| CC(C)CCNC(=O)c1cnc2c(O)cccc2c1Nc1cccc(NC(=O)c2ccc(F)cc2)c1.O=C(O)C(F)(F)F [TCMDC-139606] | 111.5 |
| Cc1ccc(Nc2nc(C)cc(Nc3cccc(NS(C)(=O)=O)c3)n2)cc1 [TCMDC-133449] | 22.69 |
| CC(C)(C)C(=O)Nc1ccc(N2CCN(C(c3ccccc3)c3ccccc3)CC2)c(Cl)c1 [TCMDC-133713] | 36.59 |
| Cc1cc(C(=O)NCc2ccc(-c3c(C)noc3C)cc2)n(-c2ccc(Cl)cc2)n1 [TCMDC-133781] | 35.85 |
| CNC(=O)/C=C/c1cc(NC(=O)Nc2ccnc3c(Br)cccc23)ccc1OC [TCMDC-140331] | 7.673 |
| Oc1c(CN2CCCC(C(F)(F)F)C2)cc(Cl)c2ccccc12 (stereo not drawn) [TCMDC-124857] | 96.48 |
| COc1ccc2[nH]cc(C3CCN(CCCCNC(=O)c4ccc(NC(=O)c5ccc(Cl)cc5)cc4)CC3)c2c1 [TCMDC-138328] | -10.4 |
| Cc1ccc2nc3sc(C(=O)NCCCN4CCC(N5CCCCC5)CC4)cc3cc2c1 [TCMDC-125157] | 73.7 |
| COC(=O)c1cccc(CNCc2ccc(-c3cccc(-c4nc5ccccc5[nH]4)c3)cc2)c1.O=C(O)C(F)(F)F [TCMDC-132555] | 70.67 |
| Cc1cc(N[C@@H](Cc2ccccc2)C(=O)NCc2cccc(F)c2)nc(NCCCOC(C)C)n1 [TCMDC-134822] | 52.41 |
| COCCN1CCC(NCC(C)(C)c2nc(-c3ccc(Cl)c(O)c3)c(-c3ccncc3)[nH]2)CC1 [TCMDC-140926] | -95.92 |
| CN(C)CCN1CCN(Cc2ccc(-c3cccc(-c4nc5ccccc5[nH]4)c3)cc2)CC1 [TCMDC-133795] | 73.83 |
| O=C(Nc1ccc(C(F)(F)F)cc1)NC1CCN(c2ccnc3cc(Cl)ccc23)CC1 [TCMDC-133568] | -13.61 |
| COc1ccc2nccc([C@@H](O)CN3CCC(NCc4ccc5c(n4)NCCC5)CC3)c2c1 [TCMDC-141460] | 44.65 |
| OC1CCC(Nc2ccc3ncc(-c4ccc5ccccc5c4)n3n2)CC1 (stereo not drawn) [TCMDC-136691] | 25.44 |
| CCNc1cc(C(=O)N[C@@H](Cc2ccccc2)[C@H](O)CNC2CCC(C(C)(C)C)CC2)cc(N2CCCC2=O)c1 (stereo partly drawn) [TCMDC-138903] | 47.86 |

| Compound | % Inhibition [%] |
| --- | --- |
| COc1ccc(CNCc2cccc(-c3csc(-c4nc5ccccc5[nH]4)c3)c2)cc1 [TCMDC-132734] | -55.02 |
| CN(C)CCCOc1cccc(NC(=O)Nc2ccc(Cl)c(Cl)c2)c1 [TCMDC-139538] | -5.244 |
| O=C(O)C(F)(F)F.c1ccc(CNCc2cccc(-c3ccc(-c4nc5ccccc5[nH]4)s3)c2)cc1 [TCMDC-132714] | 15.98 |
| CNCCNc1nccc(N2CCc3ncnc(Nc4ccc(OCc5cccc(F)c5)c(Cl)c4)c3C2)n1 [TCMDC-135478] | 99.42 |
| COc1cc2c(OC)cccc2cc1CNCCCCCCNCc1cc2cccc(OC)c2cc1OC [TCMDC-137945] | 1.634 |
| COc1ccc(CC2(c3ccc(F)cc3)N=C(N)N(CCCc3ccccc3)C2=O)cc1 (stereo not drawn) [TCMDC-136462] | -20.11 |
| O=C(/C=C/c1ccc(Cl)c(Cl)c1)NCCCCCN1CCC(NC(=O)NCCc2ccccc2)CC1 [TCMDC-135707] | -32.39 |
| O=C(NCCCN1CCC(N2CCCCC2)CC1)C1=Cc2cc(Br)ccc2OC1 [TCMDC-124696] | 29.02 |
| NC(N)=Nc1nccc(NCc2ccccc2)n1 [TCMDC-141971] | 14.91 |
| Cc1nn(-c2ccccc2)c2sc(C(=O)N(CCCN(C)C)c3nc(-c4ccccc4)cs3)cc12 [TCMDC-125428] | 100.2 |
| COC(=O)c1ccc(CC(C)NCC(O)c2cccc(SC(F)(F)F)c2)cc1 (stereo not drawn) [TCMDC-131494] | 25.48 |
| COc1ccc2ncc(Cl)c(CCN3C[C@H](CNCc4ccc5c(n4)NC(=O)CS5)[C@H](O)C3)c2n1 [TCMDC-136241] | 10.16 |
| O=C(/C=C/c1ccc(C(F)(F)F)cc1)NCCCCCN1CCN(C(=O)Nc2ccc(Cl)cc2)CC1 [TCMDC-136095] | -21.7 |
| COc1cccc(CNC(=O)NC2CCN(c3ccnc(Nc4cc(OC)c(OC)c(OC)c4)n3)C2)c1 (stereo not drawn) [TCMDC-133628] | 38.97 |
| Fc1cccc(Cl)c1-c1nc(NCCC(c2ccccc2)c2ccccc2)no1 [TCMDC-134175] | -12.09 |
| CN1CCCc2ccc(NC(=O)C=Cc3ccc(-c4ccc(F)cc4F)o3)cc2C1 [TCMDC-134124] | 39.53 |
| Cc1ccc(-n2cc(CNCC3CCN(CCO)CC3)c(-c3ccc(F)cc3)n2)cc1 [TCMDC-124689] | 28.13 |
| NC(=O)COc1c(C2CCN(CCN3CCC(CNC(=O)c4ccc(-c5ccc(C(F)(F)F)cc5)cc4)CC3)CC2)ccc2c1CCCC2 [TCMDC-134308] | 93.17 |
| O=C(NC1CCN(Cc2ccccc2)CC1)c1ccc(-c2nc3cc(F)c(F)cc3[nH]2)s1 [TCMDC-140452] | 7.821 |
| CN1CCCN(Cc2ccc(-c3cccc(NC(=O)c4ccc(F)cc4)c3)cc2)CC1 [TCMDC-132634] | 12.81 |
| Cc1ccccc1Cn1c(CN2CCC(C(=O)NC3CC3)CC2)cc2ccccc21 [TCMDC-134259] | 50.21 |
| O=C(/C=C/c1ccc(Cl)c(Cl)c1)NCCCCCN1CCC(c2c[nH]c3ccccc23)CC1 [TCMDC-139172] | 95.4 |
| O=C(/C=C/c1cc(F)c(F)cc1F)N1CCC(CN2CCC(c3c[nH]c4ccccc34)CC2)CC1 [TCMDC-140383] | -20.73 |

| Compound | % Inhibition [%] |
| --- | --- |
| CN1CCCN(c2ccnc3cc4c(cc23)N(C(=O)c2ccc(C(F)(F)F)cc2)CC4)CC1 [TCMDC-140243] | 67.52 |
| N#Cc1cccc(C(=O)Nc2ccc(-c3cccc(CN4CCCC4)c3)cc2)c1 [TCMDC-132674] | 97.51 |
| CC(C)N1CCN(C(CN2CCN(CCCOc3ccccc3-c3ccccc3)CC2)c2ccc(F)cc2)CC1 (stereo not drawn) [TCMDC-135499] | 44.69 |
| COc1ccc(CCCN2C(=O)C(c3ccccc3)(c3ccccc3)N=C2N)cc1 [TCMDC-136503] | -39.16 |
| O=C(Nc1cccc(-c2ccc(-c3nc4ccccc4[nH]3)cc2)c1)Nc1ccc2c(c1)OCO2 [TCMDC-133164] | -3.868 |
| Cc1ccccc1C1CCN(C2CCC(NC(=O)/C=C/c3cc(F)ccc3F)CC2)CC1 (stereo not drawn) [TCMDC-133510] | -90.23 |
| c1ccc(CN2CCN(CCCCNc3c4ccccc4nc4ccccc34)CC2)cc1 [TCMDC-138009] | 101.2 |
| COc1cccc2cc(C(=O)N[C@@H](CC(C)C)C(=O)N[C@H](C=NN3CCOC3=O)CC(C)C)oc12 [TCMDC-136064] | 12.6 |
| Cc1cccc2[nH]c(-c3cccc(-c4ccc(NC(=O)C(C)CN5CCN(C)CC5)cc4)c3)nc12 (stereo not drawn) [TCMDC-137151] | 58.09 |
| NC1=NC(c2ccccc2)(c2ccccn2)C(=O)N1CCCc1ccccc1 (stereo not drawn) [TCMDC-136603] | 9.29 |
| Cc1cc(Oc2ccc(-n3ccnc3)cc2)nc(N2CCN(CCCN3CCCC3)CC2)n1 [TCMDC-132208] | 34.43 |
| Cc1ccc(/C=C/C(=O)NCCCCCN2CCCN(C(=O)Nc3ccc(Cl)c(Cl)c3)CC2)cc1 [TCMDC-136111] | -64.67 |
| CC(C)(C)NC(=O)COC(=O)c1c2c(nc3ccccc13)C(=Cc1ccc3c(c1)OCO3)CCC2 [TCMDC-125143] | 31.31 |
| O=[N+]([O-])c1cccc(-c2nc3cc(C4=NC5CCCCC5N4)ccc3[nH]2)c1 (stereo not drawn) [TCMDC-137221] | 5.96 |
| CCNc1cc(C(=O)N[C@@H](Cc2ccccc2)[C@H](O)CNC(C)(C)CCCC(C)C)cc(N2CCCCS2(=O)=O)c1 [TCMDC-135211] | 24.29 |
| CCCCCN1CCC(NS(=O)(=O)c2cccc(C(=O)Nc3ccc(Cl)cc3)c2)CC1 [TCMDC-132806] | 32.08 |
| C#CCNC(=O)c1ccc(-c2ccnc(Nc3cccc(CCCN4CCOCC4)c3)n2)s1 [TCMDC-136764] | 20.31 |
| Cc1c(F)cc(C(=O)NC2CC2)cc1-c1ccc2c(cnn2S(=O)(=O)c2ccc(F)c(F)c2)c1 [TCMDC-135239] | 15.38 |
| CCOc1cc2ccccc2cc1CNCCCCCCNCc1cc2ccccc2cc1OCC [TCMDC-137940] | 69.35 |
| O=c1[nH]c2ccc3[nH]cccc3c2c1C=Nc1ccc(N2CCN(CCO)CC2)cc1 [TCMDC-138634] | -29.23 |
| Cc1cc(S(=O)(=O)N2CCCCC(c3ccc(C(F)(F)F)cc3)=N2)c(Cl)cc1Cl [TCMDC-134540] | -43.69 |
| COc1ccc(CN2CCC(CNCCc3ccccc3Oc3ccccc3)CC2)cc1 [TCMDC-141350] | 98.78 |
| COc1ccc(CCNC(=O)c2cnc3c(c2)nc(-c2cnc(-c4ccccc4)[nH]2)n3CCc2cnc[nH]2)cc1 [TCMDC-139689] | -21.36 |
